MARV entry inh: inhibitors of Marburg virus binding or cell entry. Potency, µM (series often up to 37.8 µM), inactives show at the top dose activity change, negative = inhibition, hits mostly inhibitors. AID 540276. Marburg virus pseudotyped entry inhibition, cell reporter. 300,000 tested, 1.8% active; calls by dose curve; tested in HEK293 cells; further: potency means the concentration at half of the fitted maximal effect; on the % scale 0 is the no-effect control and ±100 the full control effect
HCV inhibitor: HCV inhibition. Huh7.5.1 HCVcc-Cre infection, luciferase reporter, 44 h. Potency, µM (titrated, usually from 41.8 µM), inactives show top-dose activity change, negative = inhibition, hits mostly inhibitors. 340,000 tested, 3.4% active. AID 651820; active means well fitted inhibition curve with a large enough effect; inconclusive means small, poorly fitted or top-dose-only effect, or another doubt; inactive means no such curve, though single readings can be large or run the other way; further: potency means the concentration at half of the fitted maximal effect; on the % scale 0 is the no-effect control and ±100 the full control effect
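Luciferase read-out (15 sec integration) after a 15 min room-temperature substrate step quantifies HCVcc-Cre infection. Cells, 1,000 per well, had compound added 4 h post-plating, then virus at ~0.5 moi, and were cultured 44 h.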
SARS PLP yeast: blocks SARS-CoV papain-like protease in a yeast assay; S. cerevisiae expressing SARS-CoV PLpro, growth rescue; Potency, µM (highest dose often 32.9 µM), for the others: at the highest dose activity, positive = growth rescue, most hits filed as activators; 330,000 tested, 0.19% active; AID 485353; calls by dose curve; further: potency means the concentration at half of the fitted maximal effect; 0% is about no effect; nearly all actives have a fitted effect of over 55% in size
HCMV inh: blocks human cytomegalovirus replication. activity change, negative = inhibition, % at 57.5 µM. 410,000 tested, 4.5% active. HFF cells, HCMV-luciferase reporter, 72 h; hits give low values; in the data active means activity change below about -60%; inconclusive means no clear call, values can overlap the other calls; inactive means above about -39%; further: on the % scale 0 is the no-effect control and ±100 the full control effect
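Steps: HFFs plated, 16 h 37C; compounds added; HCMV-luciferase added to MOI 1 PFU/cell; 72 h 37C; OneGlo reagent, 5 min room temperature; luminescence read, normalized to controls.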
FMDV inh: blocks foot and mouth disease virus | FMDV antiviral cell-based qHTS | Potency, µM (titrated, usually from 57.9 µM), for the others: at the highest dose activity change, negative = inhibition, usual class: inhibitors | 410,000 tested, 1.2% active | AID 1159524; calls by dose curve; tested in HEK293T cells; further: read-out not given here; potency means the concentration at half of the fitted maximal effect; on the % scale 0 is the no-effect control and ±100 the full control effect; nearly all actives have a fitted effect of over 45% in size
Lassa entry inh: Lassa virus entry inhibition; Lassa virus pseudotype entry inhibition, cell reporter; Potency, µM (series often up to 37.9 µM), inactives show at the highest dose activity change, negative = inhibition, actives largely listed as inhibitors; 300,000 tested, 1.2% active; calls by dose curve; tested in HEK293 cells; further: potency means the concentration at half of the fitted maximal effect; on the % scale 0 is the no-effect control and ±100 the full control effect; nearly all actives have a fitted effect of over 50% in size
The depositor's hits bear a star; ? = inconclusive; nt = no result given; ! = not active in a repeat; [ ] = another dose, or the depositor's remark. Shown are actives, neighbours in structure and some others; about 8% of the full set was active somewhere.

SMILES	MARV entry inh	HCV inhibitor	SARS PLP yeast	HCMV inh	FMDV inh	Lassa entry inh
Clc1ccc(Cn2ncc3c(N4CCCCC4)ncnc32)cc1	-21%[46.1 µM]	?	-5%	-15	?	-17%
COC(=O)c1ccc(CSc2nnc(CS(=O)Cc3ccc(Br)cc3)n2-c2ccccc2)cc1 (stereo not given)	?	14µM*	-36%	-17	0%	?
COc1ccc(-c2c[n+]3c(n2-c2ccccc2)SCC3)cc1	?	?	2%	-80*	-14%	?
O=c1oc2ccccc2cc1-c1cn2cc(Cc3ccc(Cl)cc3)sc2n1	-23%[46.1 µM]	nt	nt	-8	58%	?
Nc1nc(N)c2cc(Sc3ccc(Cl)cc3)ccc2n1	nt	nt	nt	-77*	-18%	nt
CCOc1ccccc1CNC(=O)CCc1c(C)nn(-c2ccc(N3CCCC3)nn2)c1C	nt	nt	nt	-60*	-6%	-15%[46.1 µM]
O=C1ON=C(c2ccccc2)/C1=C/c1ccc(-c2ccccc2[N+](=O)[O-])o1	?	1%	-58%	-98*	28µM*	?
COc1ccc(/C=N/Nc2nc(N3CCCCC3)nc(N3CCCCC3)n2)cc1[N+](=O)[O-]	?	3.5µM*	-1%	-74*	-25%	?
O=C(CSc1nnc2c(n1)[nH]c1ccccc12)N1CCCCC1	-8%[46.1 µM]	?	2%	?	-13%	-21%[46.1 µM]
COCc1c(C(=O)NC2CCCC2)cnn1-c1nccc(-c2ccco2)n1	nt	nt	nt	nt	18%	nt
Cc1cccc(N(C)S(=O)(=O)c2ccc(-c3cc(C)no3)s2)c1	nt	-22%	-13%	-74*!	0%	?
Cc1ccc(CNC(=O)c2cccc(OCc3c(C)noc3C)c2)cc1	-6%	-5%	-2%	-3	-27%	-26%
COc1ccccc1Nc1ccncc1[N+](=O)[O-]	nt	6%	-1%	-64*	4%	nt
CCc1ccc(OCC(=O)Nc2cc3oc4ccccc4c3cc2OC)cc1	-23%[46.1 µM]	nt	nt	5	?	-1%[46.1 µM]
CCCOc1ccc(C(O)(CCC)CCN2CCCCC2)cc1 (stereo not given)	-29%	8.9µM*	7%	-17	0%	?
C#CCSC1=C(C#N)[C@@H](c2cccs2)C(C(=O)OCC)=C(C)N1	0%	nt	nt	nt	nt	nt
Cn1cc(-c2nc3cnc(N4CCOCC4)nc3n(CCC#N)c2=O)c2ccccc21	nt	nt	nt	nt	-17%	nt
Cc1ccc(CN(Cc2cc3cccc(C)c3[nH]c2=O)C(=S)NCCCN(C)C)cc1	4.5µM*	35µM*	-1%	?	-15%	-12%
CCOc1ccc(C(=O)Nc2ccc3c(c2)N(C(C)=O)CCC3)cc1OCC	nt	nt	nt	2	-61%	9%[46.1 µM]
O=C(OCCc1cc2ccccc2c(=O)o1)c1ccccc1C(F)(F)F	nt	22µM*	6%	-3	-27%	nt
O=C(COc1ccc(Cl)cc1)Nc1sc2c(c1C(=O)Nc1cccc(Cl)c1)CCCC2	nt	nt	nt	-38	-15%	5%[46.1 µM]
O=C(CSCc1ccccc1)N1CCN(c2ccc(F)cc2)CC1	1%	12%	5%	26	nt	5%
CC(C)(C)OC(=O)N1CCC(c2c(C(=O)NCCN3CCOCC3)cnn2-c2ccc(F)cc2F)CC1	nt	nt	nt	0	-4%	-18%[46.1 µM]
COc1ccc(-c2ccc(=O)n(CC(=O)NCCc3ccccc3)n2)cc1	nt	nt	nt	4	2%	-9%[46.1 µM]
Cn1c(-c2cccnc2)cc2cnc(Nc3ccc(OC(F)(F)F)cc3)cc21	nt	nt	nt	-60*	nt	nt
SMILES	MARV entry inh	HCV inhibitor	SARS PLP yeast	HCMV inh	FMDV inh	Lassa entry inh
C[C@@H]1CCCCO[C@H](CN(C)C(=O)Nc2ccc3c(c2)OCO3)[C@@H](C)CN([C@H](C)CO)C(=O)c2cc(NS(=O)(=O)c3ccc(F)cc3)ccc2O1	nt	nt	nt	-35	0%	nt
O=C(CSc1nnc(-c2cccs2)o1)Oc1ccccc1Cl	?	nt	nt	45	-12%	-2%[46.1 µM]
C=C1CCC(OC(C)=O)/C(C)=C/CC2[C@H]1CC2(C)C (stereo not given in full)	nt	nt	nt	nt	-13%	nt
O=C(NCc1ccccc1F)[C@H]1[C@H](CO)[C@H]2Cn3c(cccc3=O)[C@H]2N1CC1CC1	nt	nt	nt	3	nt	nt
NC(=O)C1(N2CCCCC2)CCN(C(=S)Nc2ccc(F)cc2)CC1	2%	40%	12%	-11	-18%	-12%
CSc1ccccc1NC(=O)CSc1cccc[n+]1[O-]	28%	11%	0%	-100*	-1%	13%
Cc1ccc(S(=O)(=O)Nc2ccc3c(c2)C(=O)N([C@@H](C)CO)C[C@@H](C)[C@@H](CN(C)C(=O)NC2CCCCC2)OCCCC[C@H](C)O3)cc1	nt	nt	nt	-4	1%	nt
CC(C)c1cccc(-c2csc(C(C)(O)c3ccc(F)c(F)c3)n2)c1 (stereo not given)	nt	nt	nt	-77*	1%	nt
CCOc1ccc(NC(=O)CSc2nc(-c3cccs3)cc(C(F)(F)F)c2C#N)cc1	0%[46.1 µM]	nt	nt	5	-11%	-24%[46.1 µM]
CCc1ccc(NC(=O)c2cc(C)nn2-c2ccccc2)cc1	-29%	9%	-2%	?	8%	?
Cc1ccc(Cl)cc1NC(=O)c1cc(NC(=O)C2CCCCC2C(=O)O)ccc1N1CCOCC1 (stereo not given)	18%[46.1 µM]	2%	?	-5	3%	10µM*
CCCc1nc(NCc2ccccn2)c2nnn(Cc3ccccc3F)c2n1	3%	?	-22%	-33	25µM*	2%
C=CCCC/C=C(/C)C(OCc1ccc(OC)cc1)C(CC/C=C(\C)C(N)=O)OC (stereo not given)	10%[14.2 µM]	nt	nt	nt	nt	nt
Nc1nc(-c2ccc(Oc3ccccc3)cc2)cs1	nt	10µM*	-28%	25	22%	nt
Cc1cccc(Cc2c(C)nc3nc(SCc4ccccc4F)nn3c2C)c1	nt	nt	nt	23	1%	14%[46.1 µM]
Cc1ccc(S(=O)(=O)N[C@@H]2COC(=O)[C@@H](C)COC(=O)CC=C[C@H]2C)cc1	7%[14.2 µM]	nt	nt	nt	nt	nt
CCOC(=O)/C=C/S(=O)(=O)c1ccc(NC(C)=O)cc1	-28%	?	-7%	-99*	?	-27%
CCOC(=O)c1[nH]c(C)c(CCC(=O)Nc2ccc(C(C)=O)cc2)c1C	nt	nt	nt	7	-6%	-6%[46.1 µM]
Cc1ccccc1-n1ccnc1SCC(=O)Nc1cccc(S(=O)(=O)NC2=NCCC2)c1	2%	-1%	-5%	-61*	19%	?
CCN(Cc1ccccc1)Cc1c(O)ccc2oc(C)c(C(=O)Nc3ccc(C)cc3C)c12	?	nt	nt	-12	?	?
O=C(CCCN1C(=O)/C(=C/c2ccccc2)SC1=S)N1CCOCC1	-2%[46.1 µM]	-7%	-5%	-97*	-10%	nt
CCSc1nnc(NC(=O)NC(CC)(C(F)(F)F)C(F)(F)F)s1	?	?	-10%	-79*	?	?
O=C(Nc1cc(Cl)cc2c1-c1ccc(Cl)cc1C2O)C(Cl)Cl (stereo not given)	?	11µM*	nt	-15	-23%	13µM*

Screens: PubChem, National Center for Advancing Translational Sciences (NCATS)
